These results are taken from ChEMBL document CHEMBL1961873, “Compounds: GSK PKIS; Assays: Nanosyn kinase panel” (2012).

Test [1] addresses Serine/threonine-protein kinase 26 (Homo sapiens) (UniProt Q9P289). The settings on record: at 1 µM.
Test [2] deals with Serine/threonine-protein kinase PAK 1 (Homo sapiens) (UniProt Q13153). The settings on record: at 0.1 µM.
The target is the same in test [3]. The settings on record: at 1 µM.
For test [4], the target named is Serine/threonine-protein kinase PAK 2 (Homo sapiens) (UniProt Q13177). The settings on record: at 0.1 µM.
Serine/threonine-protein kinase PAK 2 (Homo sapiens), sequence (Q13177 whole entry): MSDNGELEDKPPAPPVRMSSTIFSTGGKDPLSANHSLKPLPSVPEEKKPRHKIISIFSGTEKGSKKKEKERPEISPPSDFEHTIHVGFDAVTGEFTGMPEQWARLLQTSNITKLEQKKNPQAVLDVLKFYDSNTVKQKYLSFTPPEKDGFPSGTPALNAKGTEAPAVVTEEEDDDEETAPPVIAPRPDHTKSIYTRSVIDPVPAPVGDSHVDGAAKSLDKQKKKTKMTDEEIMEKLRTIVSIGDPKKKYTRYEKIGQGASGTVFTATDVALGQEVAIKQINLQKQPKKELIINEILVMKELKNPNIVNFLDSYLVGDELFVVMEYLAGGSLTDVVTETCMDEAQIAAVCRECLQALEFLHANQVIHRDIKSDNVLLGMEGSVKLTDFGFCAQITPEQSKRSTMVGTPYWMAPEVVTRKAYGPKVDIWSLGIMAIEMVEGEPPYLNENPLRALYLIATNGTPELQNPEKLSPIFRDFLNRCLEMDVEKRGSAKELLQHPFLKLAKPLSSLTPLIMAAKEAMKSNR
Test [5] shares this target. The settings on record: at 1 µM.
Test [6] addresses Serine/threonine-protein kinase PAK 3 (Homo sapiens) (UniProt O75914). The settings on record: at 0.1 µM.
The target is the same in test [7]. The settings on record: at 1 µM.
In test [8] the target is Serine/threonine-protein kinase PAK 5 (Homo sapiens) (UniProt Q9P286). The settings on record: at 0.1 µM.
Serine/threonine-protein kinase PAK 5 (Homo sapiens), sequence (Q9P286 whole entry, looked up): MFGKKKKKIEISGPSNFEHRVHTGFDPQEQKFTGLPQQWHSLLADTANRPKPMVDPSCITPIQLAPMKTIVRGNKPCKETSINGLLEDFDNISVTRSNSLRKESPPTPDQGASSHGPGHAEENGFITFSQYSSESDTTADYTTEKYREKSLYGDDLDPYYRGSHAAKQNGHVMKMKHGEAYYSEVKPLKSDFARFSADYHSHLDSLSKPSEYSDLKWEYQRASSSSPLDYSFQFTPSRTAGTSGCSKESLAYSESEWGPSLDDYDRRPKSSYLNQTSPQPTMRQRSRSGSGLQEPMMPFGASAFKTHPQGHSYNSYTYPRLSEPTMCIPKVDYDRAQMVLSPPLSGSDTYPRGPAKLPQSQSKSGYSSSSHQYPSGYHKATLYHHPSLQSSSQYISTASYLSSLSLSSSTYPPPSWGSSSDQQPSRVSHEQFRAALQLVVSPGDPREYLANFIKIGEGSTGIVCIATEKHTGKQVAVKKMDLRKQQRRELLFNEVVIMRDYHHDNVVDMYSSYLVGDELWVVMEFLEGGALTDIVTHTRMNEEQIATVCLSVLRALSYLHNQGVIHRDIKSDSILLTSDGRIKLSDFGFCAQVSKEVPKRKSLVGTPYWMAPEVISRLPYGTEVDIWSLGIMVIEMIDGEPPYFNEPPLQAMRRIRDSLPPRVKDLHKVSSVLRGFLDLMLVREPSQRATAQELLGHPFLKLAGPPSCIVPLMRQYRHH
For test [9] the target is unchanged. The settings on record: at 1 µM.
Test [10] addresses Serine/threonine-protein kinase PAK 6 (Homo sapiens) (UniProt Q9NQU5). The settings on record: at 0.1 µM.

Serine/threonine-protein kinase PAK 6 (Homo sapiens), sequence (Q9NQU5 whole entry, looked up): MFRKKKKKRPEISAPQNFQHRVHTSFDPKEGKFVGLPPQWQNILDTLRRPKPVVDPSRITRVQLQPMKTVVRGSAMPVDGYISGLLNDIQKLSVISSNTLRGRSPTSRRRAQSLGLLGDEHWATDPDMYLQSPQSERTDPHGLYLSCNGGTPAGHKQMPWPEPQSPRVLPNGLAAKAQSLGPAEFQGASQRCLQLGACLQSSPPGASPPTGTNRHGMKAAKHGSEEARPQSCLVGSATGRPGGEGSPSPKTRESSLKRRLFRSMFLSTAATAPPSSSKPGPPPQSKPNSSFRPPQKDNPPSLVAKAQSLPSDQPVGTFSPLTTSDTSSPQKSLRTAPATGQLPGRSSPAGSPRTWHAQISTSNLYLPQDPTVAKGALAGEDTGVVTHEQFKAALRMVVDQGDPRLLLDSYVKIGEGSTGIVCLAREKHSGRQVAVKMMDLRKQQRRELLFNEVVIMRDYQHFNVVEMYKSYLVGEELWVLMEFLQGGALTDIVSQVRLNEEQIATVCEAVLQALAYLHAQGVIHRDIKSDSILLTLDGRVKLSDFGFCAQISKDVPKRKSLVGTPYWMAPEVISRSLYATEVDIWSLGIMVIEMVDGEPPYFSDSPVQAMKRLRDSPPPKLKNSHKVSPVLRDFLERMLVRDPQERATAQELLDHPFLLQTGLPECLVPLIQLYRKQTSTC
Serine/threonine-protein kinase 26 (Homo sapiens), sequence (Q9P289 2-416 limits assumed): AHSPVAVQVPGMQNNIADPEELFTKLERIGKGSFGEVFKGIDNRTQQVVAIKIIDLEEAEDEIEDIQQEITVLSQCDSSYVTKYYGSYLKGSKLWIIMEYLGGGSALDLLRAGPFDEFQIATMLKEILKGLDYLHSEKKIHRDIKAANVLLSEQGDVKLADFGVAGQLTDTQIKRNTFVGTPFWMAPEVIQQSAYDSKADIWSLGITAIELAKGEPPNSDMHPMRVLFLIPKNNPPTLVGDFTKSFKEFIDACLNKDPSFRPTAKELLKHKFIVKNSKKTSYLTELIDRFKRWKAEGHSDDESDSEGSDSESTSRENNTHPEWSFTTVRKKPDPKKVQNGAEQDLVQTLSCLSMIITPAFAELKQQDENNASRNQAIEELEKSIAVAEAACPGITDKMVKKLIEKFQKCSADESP
Serine/threonine-protein kinase PAK 3 (Homo sapiens), sequence (O75914 whole entry, looked up): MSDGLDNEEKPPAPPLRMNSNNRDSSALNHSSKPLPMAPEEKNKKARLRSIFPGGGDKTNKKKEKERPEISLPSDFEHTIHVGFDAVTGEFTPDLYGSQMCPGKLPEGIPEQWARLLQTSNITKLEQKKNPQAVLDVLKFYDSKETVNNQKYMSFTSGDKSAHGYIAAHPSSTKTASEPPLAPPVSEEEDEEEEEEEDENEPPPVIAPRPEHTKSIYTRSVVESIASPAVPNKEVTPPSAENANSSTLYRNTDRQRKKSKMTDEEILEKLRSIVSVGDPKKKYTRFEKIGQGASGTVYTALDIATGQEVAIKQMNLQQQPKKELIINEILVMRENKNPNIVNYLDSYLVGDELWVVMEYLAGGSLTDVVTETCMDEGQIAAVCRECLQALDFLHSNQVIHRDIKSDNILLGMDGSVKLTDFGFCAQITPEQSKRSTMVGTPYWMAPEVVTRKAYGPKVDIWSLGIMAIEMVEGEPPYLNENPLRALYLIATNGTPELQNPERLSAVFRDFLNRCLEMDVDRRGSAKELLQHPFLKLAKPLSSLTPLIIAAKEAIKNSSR
Serine/threonine-protein kinase PAK 1 (Homo sapiens), sequence (Q13153 whole entry): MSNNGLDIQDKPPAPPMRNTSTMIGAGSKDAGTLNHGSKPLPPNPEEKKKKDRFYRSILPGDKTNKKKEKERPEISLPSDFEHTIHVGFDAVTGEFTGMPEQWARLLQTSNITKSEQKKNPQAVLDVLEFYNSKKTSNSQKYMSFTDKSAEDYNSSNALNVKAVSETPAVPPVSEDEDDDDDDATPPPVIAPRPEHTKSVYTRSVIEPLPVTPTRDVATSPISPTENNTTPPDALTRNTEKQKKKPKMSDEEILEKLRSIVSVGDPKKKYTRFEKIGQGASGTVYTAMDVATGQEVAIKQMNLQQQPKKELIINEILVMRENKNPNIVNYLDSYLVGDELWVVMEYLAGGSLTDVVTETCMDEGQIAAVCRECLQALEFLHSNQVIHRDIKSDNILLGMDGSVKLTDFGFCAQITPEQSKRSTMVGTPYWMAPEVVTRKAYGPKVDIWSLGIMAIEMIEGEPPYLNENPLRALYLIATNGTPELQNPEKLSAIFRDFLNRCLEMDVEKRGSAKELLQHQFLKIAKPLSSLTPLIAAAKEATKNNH

Turning to `CCn1c(-c2nonc2N)nc2cncc(C(=O)NCCNC)c21`, the inhibition in [1] is -4.29%; in [2] it was 6.24%; in test [3] it was 7.29%; in test [4] it was 1.98%; in [5], 2.75%; in [6] it was 5.11%. Further, the inhibition in test [7] worked out at 5.12%; in test [8] it was 3.97%; in test [9], 7.69%; in test [10], 0.36%.

As for `CCN1CCC(C(=O)Nc2n[nH]c3nnc(-c4cccc(F)c4F)cc23)CC1`, the inhibition in test [1] is 0.11%; in [2], -3.4%; in test [3], -3.06%; in test [4] it was -1.1%; in test [5] it was -2.04%; in test [6] it was -0.81%. Further, the inhibition in [7] is -0.69%; in test [8] it was 0%; in test [9], 1.08%; in test [10], -5.45%.

Regarding `Cc1cc(O)cc(C)c1/C=C/c1cncc(C(N)=O)c1`, the inhibition is -0.01% in test [1]; 1.07% in test [2]; 3.22% in [3]; 0.07% in [4]; -0.24% in [5]; 2.43% in test [6]. In addition, the inhibition came out at 2.79% in [7], 9.11% in [8], 0.51% in test [9] and 9.09% in test [10].

`CN(c1ccc(NC(=O)NCCN2CCOCC2)cc1)c1ccnc(Nc2ccc(CS(C)(=O)=O)cc2)n1`: the inhibition was determined as 0.96% in test [1]; 4.31% in [2]; 4.43% in [3]; 2.52% in test [4]; 1.58% in test [5]; 4.14% in test [6]. Besides, the inhibition in [7] was found to be 3.94%; in [8] it was 12.2%; in test [9], 13.5%; in test [10], 3.99%.

In the case of `COc1c(C(N)=O)cc(-c2ccc(Cl)cc2)cc1-c1ccc(S(N)(=O)=O)cc1`, the inhibition in [1] was found to be 1.45%; in test [2] it was 6.68%; in [3], 12.1%; in [4] it was 2.72%; in test [5], 2.55%; in test [6] it was 4.51%. Further, the inhibition in [7] was 7.97%; in [8], 6.72%; in test [9], 3.56%; in test [10] it was -7.76%.

With `COc1cc(N2CCN(C(C)C)CC2)ccc1Nc1nc(Nc2cccc3ncccc23)c2cc[nH]c2n1`, the inhibition in test [1] is 1.78%; in [2], 0.3%; in test [3], -1.25%; in test [4] it was 0.87%; in test [5] it was -0.27%; in test [6] it was -1.68%. Further, the inhibition in test [7] is -0.48%; in test [8], -2.43%; in test [9] it was -1.65%; in [10] it was 1.57%.

For `NS(=O)(=O)c1ccc(N/N=C2\C(=O)Nc3cccc(CCc4ccncc4)c32)cc1`, the inhibition in test [1] is 9.93%; in [2], 1.58%; in test [3], 2.13%; in [4] it was 0.84%; in [5], 0.54%; in test [6], 0.06%. In addition, the inhibition in test [7] is 0.66%; in [8], 1.07%; in test [9] it was 3.39%; in test [10], -5.12%.

Regarding `COc1ccc(Nc2ncc(-c3ccccc3)o2)cc1OC`, the inhibition was -5.3% in test [1]; 0.24% in test [2]; 1.35% in test [3]; 0.18% in [4]; 0.91% in test [5]; -0.05% in [6]. The inhibition in [7] was 0.75%; in test [8], -8.21%; in [9], -5.61%; in test [10], 8.32%.

`CC1=C(C(=O)Nc2ccc3[nH]nc(C)c3c2)C(c2ccc(C(F)(F)F)cc2)CC(=O)N1` (stereo not given): the inhibition in [1] is -2.31%; in [2], 4.1%; in test [3] it was 3.72%; in test [4], 1.78%; in test [5], 1.55%; in test [6], 2.35%. The inhibition in [7] is 2.95%; in test [8], 10.3%; in [9], -2.13%; in [10] it was -0.15%.

`O=C1Nc2ccccc2/C1=C1\CCc2cc(O)ccc21`: the inhibition was -7.51% in test [1]; 7.55% in test [2]; 7.72% in test [3]; 2.86% in test [4]; 3.05% in test [5]; 5.7% in [6]. The inhibition in test [7] was 6.44%; in test [8], 0.23%; in [9], 1.47%; in test [10], -1.41%.

Turning to `CNC(=O)c1sc(-n2cnc3cc(OC)c(OC)cc32)cc1OCc1ccccc1C(F)(F)F`, the inhibition in test [1] came to 4.9%; in test [2], 2.95%; in [3], 1.15%; in test [4], 0.12%; in [5], 0.57%; in test [6] it was 4.1%. Further, the inhibition in test [7] was 2.98%; in test [8], 1.27%; in [9] it was 0.17%; in test [10] it was -2.28%.

As for `CC1=C(C(=O)Nc2ccc3[nH]ncc3c2)C(c2ccc(F)cc2)N=C(c2ccc(C(F)(F)F)nc2)N1` (stereo not given), the inhibition in test [1] was -0.15%; in [2], 2.26%; in test [3] it was 3.97%; in test [4], 0.86%; in test [5] it was 0.19%; in [6], 1.4%. The inhibition was 0.67% in [7], 5.14% in test [8], -1.73% in test [9] and 8.32% in [10].

Regarding `CC1(C)CC(n2cnc(-c3ccc(F)cc3)c2-c2ccnc(N)n2)CC(C)(C)N1`, the inhibition in test [1] is -4.55%; in [2] it was 0.1%; in test [3] it was 2.11%; in [4], -0.56%; in test [5], 0.36%; in test [6], 0.33%. The inhibition in [7] amounted to 0.79%; in [8], 4.67%; in test [9], 0.79%; in test [10], 1.59%.

Take `COC(=O)Nc1nc2cc(Oc3ccc(NC(=O)Nc4ccccc4)cc3)ccc2[nH]1`: the inhibition was 0.25% in test [1]; 0.78% in test [2]; 3.46% in test [3]; 1.73% in [4]; 0.63% in test [5]; 3.68% in test [6]. Besides, the inhibition was 4.15% in test [7], -3.58% in test [8], -3.97% in test [9] and -4.28% in test [10].

For `Cc1cc(O)cc(C)c1/C=C/c1cncc(C(=O)OC(C)(C)C)c1`, the inhibition in test [1] is 2.31%; in [2], 5.41%; in test [3], 2.7%; in test [4] it was -0.11%; in test [5], 0.96%; in test [6], 2.25%. In addition, the inhibition in [7] was found to be 2.76%; in test [8], 0.52%; in [9], 4.26%; in test [10], 2.02%.

The term inhibition denotes the relative decrease from the control value, in per cent.
